# Source: PubChem BioAssay
# Unmarked numbers belong to inactive results. For some assays here: Results with a measured potency or affinity are listed apart. Calls of active or inactive are those of the source. Unless noted, no rule for the calls is given here.
# Key:
# [1] = antimalarial activity against Dd2 strain (AID 2302;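 active = growth inhibition above 50% at the single 2 µM test dose, taken to imply half-maximal potency below 2 µM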;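 also: 0% = DMSO untreated growth and 100% = chloroquine plus artemisinin killed control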); settings: P. falciparum Dd2 in RBCs, LDH growth readout, 72 h; at 2 µM; hits give high values
# [2] = HepG2 cytotoxicity, primary screen, cytotoxicity control for P. falciparum antimalarial project, cell-based, ATP luminescence (AID 2303;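 active = inhibition above 50%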;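 also: 0% = DMSO wells and 100% = digitonin-killed cells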); settings: HepG2 viability, 24-48 h, at 10 µM, hits give high values
# [3] = molecular target: L-lactate dehydrogenase (Plasmodium falciparum (isolate CDC / Honduras)) (UniProt Q27743); experiment: PfLDH activity inhibition – cell lysate, 3D7 strain, counter-screen for P. falciparum growth inhibition project (AID 2304);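 also: 0% = vehicle and 100% = reference inhibitor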; settings: P. falciparum 3D7 crude extract, LDH APAD/NBT absorbance; at 2 µM; hits give high values
# [4] = inhibition of 3D7 malaria parasite growth – strain 3D7 (AID 2306);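 also: 0% = DMSO wells and 100% = chloroquine plus artemisinin control wells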; settings: P. falciparum 3D7 erythrocytic growth, LDH absorbance, 72 h; at 2 µM; hits give high values
# [5] = molecular target: Calcium-dependent protein kinase 1 (Plasmodium falciparum (isolate 3D7)) (UniProt P62344); experiment: PfCDPK1 kinase inhibitors, biochemical, TCAMS library (AID 1159585; cut-off not given, nearly all actives have IC50 up to about 0.98 µM;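 also: inhibitors leave more ATP so luminescence rises with inhibition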); settings: recombinant PfCDPK1, Kinase-Glo ATP depletion luminescence
# [6] = molecular target: Plasmodium falciparum protein kinase 6 (PK6, PF3D7_1337100) (UniProt Q8IDW1); experiment: PfPK6 kinase inhibitors, biochemical, TCAMS library (AID 1159586); settings: recombinant PfPK6, Kinase-Glo ATP depletion luminescence
# [7] = molecular target: Protein kinase 7 (PK7), Plasmodium falciparum 3D7 (PF3D7_0213400) (UniProt Q7YTF7); experiment: inhibition of Plasmodium PK7 catalytic activity – biochemical, TCAMS antimalarial set, Kinase-Glo luminescence (AID 1159587); settings: recombinant PfPK7, Kinase-Glo ATP depletion luminescence
# [8] = molecular target: Calcium-dependent protein kinase 4 (Plasmodium falciparum (isolate 3D7)) (UniProt Q8IBS5); experiment: PfCDPK4 kinase inhibitors, biochemical, TCAMS library (AID 1159588; cut-off not given, nearly all actives have IC50 up to about 0.91 µM); settings: recombinant PfCDPK4, Kinase-Glo ATP depletion luminescence
# Chain of Calcium-dependent protein kinase 4 (Plasmodium falciparum (isolate 3D7)) (Q8IBS5 whole entry, looked up): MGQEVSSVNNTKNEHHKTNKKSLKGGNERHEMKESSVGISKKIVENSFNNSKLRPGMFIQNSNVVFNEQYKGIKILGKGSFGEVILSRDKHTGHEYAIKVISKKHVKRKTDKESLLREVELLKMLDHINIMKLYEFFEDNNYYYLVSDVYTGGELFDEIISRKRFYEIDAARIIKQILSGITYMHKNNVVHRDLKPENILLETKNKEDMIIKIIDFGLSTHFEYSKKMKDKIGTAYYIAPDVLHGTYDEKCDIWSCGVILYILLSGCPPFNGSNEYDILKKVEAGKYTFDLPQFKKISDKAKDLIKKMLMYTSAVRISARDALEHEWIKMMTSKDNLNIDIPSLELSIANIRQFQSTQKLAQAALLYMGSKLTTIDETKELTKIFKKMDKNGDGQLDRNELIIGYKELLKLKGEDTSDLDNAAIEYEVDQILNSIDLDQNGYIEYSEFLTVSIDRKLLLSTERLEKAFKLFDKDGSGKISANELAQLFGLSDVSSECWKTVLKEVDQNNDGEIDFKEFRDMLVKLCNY
# Chain of Plasmodium falciparum protein kinase 6 (PK6, PF3D7_1337100) (Q8IDW1 1-305): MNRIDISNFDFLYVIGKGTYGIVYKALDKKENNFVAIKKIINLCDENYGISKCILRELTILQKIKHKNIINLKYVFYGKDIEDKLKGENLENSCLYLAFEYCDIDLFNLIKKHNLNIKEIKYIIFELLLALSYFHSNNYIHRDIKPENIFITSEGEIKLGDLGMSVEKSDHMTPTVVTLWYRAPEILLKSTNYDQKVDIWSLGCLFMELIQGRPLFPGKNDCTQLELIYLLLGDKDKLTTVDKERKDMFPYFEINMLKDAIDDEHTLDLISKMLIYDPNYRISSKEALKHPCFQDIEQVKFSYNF
# Chain of Calcium-dependent protein kinase 1 (Plasmodium falciparum (isolate 3D7)) (P62344 whole entry, looked up): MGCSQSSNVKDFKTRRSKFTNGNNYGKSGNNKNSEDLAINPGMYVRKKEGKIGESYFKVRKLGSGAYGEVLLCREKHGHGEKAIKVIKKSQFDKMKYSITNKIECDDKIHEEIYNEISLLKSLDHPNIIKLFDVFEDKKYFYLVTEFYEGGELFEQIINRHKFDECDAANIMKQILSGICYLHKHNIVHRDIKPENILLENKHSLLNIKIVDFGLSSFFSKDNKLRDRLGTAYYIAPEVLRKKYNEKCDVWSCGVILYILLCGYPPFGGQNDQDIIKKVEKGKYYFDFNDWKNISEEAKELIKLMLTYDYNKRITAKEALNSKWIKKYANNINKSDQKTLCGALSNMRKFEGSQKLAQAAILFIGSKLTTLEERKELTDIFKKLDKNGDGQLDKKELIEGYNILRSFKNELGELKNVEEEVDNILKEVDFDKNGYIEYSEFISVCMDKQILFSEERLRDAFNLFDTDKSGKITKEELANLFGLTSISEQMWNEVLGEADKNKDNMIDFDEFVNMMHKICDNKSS
# Chain of L-lactate dehydrogenase (Plasmodium falciparum (isolate CDC / Honduras)) (Q27743 whole entry, looked up): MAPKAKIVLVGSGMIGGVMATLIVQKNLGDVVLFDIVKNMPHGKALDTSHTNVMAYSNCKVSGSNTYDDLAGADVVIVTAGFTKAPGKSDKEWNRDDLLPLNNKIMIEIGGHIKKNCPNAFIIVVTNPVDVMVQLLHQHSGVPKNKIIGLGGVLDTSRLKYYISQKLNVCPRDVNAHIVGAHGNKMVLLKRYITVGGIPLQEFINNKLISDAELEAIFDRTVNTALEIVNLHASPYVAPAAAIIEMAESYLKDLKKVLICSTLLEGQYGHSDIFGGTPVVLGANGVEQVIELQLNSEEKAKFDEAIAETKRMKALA
# Chain of Protein kinase 7 (PK7), Plasmodium falciparum 3D7 (PF3D7_0213400) (Q7YTF7 1-343): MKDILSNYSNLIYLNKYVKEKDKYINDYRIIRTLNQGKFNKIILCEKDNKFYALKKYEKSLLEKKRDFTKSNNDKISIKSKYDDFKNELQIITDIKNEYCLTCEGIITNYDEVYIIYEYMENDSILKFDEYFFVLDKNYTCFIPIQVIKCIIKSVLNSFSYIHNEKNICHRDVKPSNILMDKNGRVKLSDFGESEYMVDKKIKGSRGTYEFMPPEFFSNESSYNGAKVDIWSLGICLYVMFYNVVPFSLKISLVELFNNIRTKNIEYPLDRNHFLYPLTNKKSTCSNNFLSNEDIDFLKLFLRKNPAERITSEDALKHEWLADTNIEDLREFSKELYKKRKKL
Compound,growth inhibition [1],inhibition [2],inhibition [3],growth inhibition [4],outcome [5],outcome [6],outcome [7],outcome [8]
CCNCc1ccc(-c2cc3ncnc(Nc4ccc(OCc5cccc(F)c5)c(Cl)c4)c3s2)[nH]1,74% (active),22%,6%,103% (active),inactive,inactive,inactive,inactive
Cc1cc(NC2CCCC2)nc(Nc2ccccc2)n1,75% (active),26%,0%,100% (active),inactive,inactive,inactive,inactive
CC1CN(Cc2cccc(-c3ccc(-c4nc5ccccc5[nH]4)cc3)c2)CC(C)O1 (stereo not given),88% (active),37%,-6%,90% (active),inactive,inactive,inactive,inactive
COc1ccc(CCNCCCCCCNCCc2ccc(Cl)c3ccccc23)cc1OC,28%,100% (active),6%,100% (active),inactive,inactive,inactive,inactive
CCc1ccc(C2=Nn3c(nnc3-c3cccs3)SC2)cc1,20%,9%,0%,93% (active),inactive,inactive,inactive,inactive
CCCOC(=O)c1ccc(OCCCON2C(N)=NC(N)=NC2(C)C)cc1,97% (active),61% (active),6%,95% (active),inactive,inactive,inactive,inactive
Cc1cc(C)nc(-n2[nH]c(C)c(Cc3ccc(C(C)(C)C)cc3)c2=O)n1,61% (active),-9%,-1%,88% (active),inactive,inactive,inactive,inactive
CC(C)(Oc1c(C2CCN(CCCCNC(=O)c3ccc(-c4ccc(C#N)cc4)cc3)CC2)ccc2c1CCCC2)C(N)=O,82% (active),34%,6%,100% (active),inactive,inactive,inactive,inactive
O=C1COc2ccc(CNC3CCC(O)(CCc4ccnc5cc6c(cc45)OCCO6)CC3)nc2N1 (stereo not given),-1%,-5%,-6%,92% (active),inactive,inactive,inactive,inactive
Cc1cc(N[C@@H](Cc2ccccc2)C(=O)NCc2cccc(F)c2)nc(NCC2CCCCC2)n1,42%,43%,-2%,101% (active),inactive,inactive,inactive,inactive
